Laboratory results published in the supplement of paper PMC10849652.
Targets with a hit are over-represented here; the source holds about 7,900 in all. About 0.6% of all pairs of compound and target were hits.

Compound: c1cn2cc(-c3ccc4cn[nH]c4c3)nc(Nc3ccc(N4CCOCC4)cc3)c2n1 [entospletinib]
Assay: log2 fold change, soluble protein after heating vs DMSO (PISA); higher = thermal stabilisation; K562 cells, 10 uM, 30 min; active = over 0.2 and 3.5 SD of the protein, either way, in both replicates (recomputed)
Procedure, shortened: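 Values are thermal stability changes relative to control samples and are taken from duplicates. They are stated as log2 fold changes. Before quantification by TMTpro 16plex LC-MS/MS with equalised channel sums, K562 cells at 2×10^6 cells/mL were treated with 10 μM compound for 30 min, heated in aliquots for 3 min across 48°C-58°C, pooled, extracted in PBS with 0.5% NP-40 at 4°C, and centrifuged at 21,000xg for 90 min to give the soluble supernatant.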

Sequence of UniProt Q16656 (Q16656 whole entry, looked up): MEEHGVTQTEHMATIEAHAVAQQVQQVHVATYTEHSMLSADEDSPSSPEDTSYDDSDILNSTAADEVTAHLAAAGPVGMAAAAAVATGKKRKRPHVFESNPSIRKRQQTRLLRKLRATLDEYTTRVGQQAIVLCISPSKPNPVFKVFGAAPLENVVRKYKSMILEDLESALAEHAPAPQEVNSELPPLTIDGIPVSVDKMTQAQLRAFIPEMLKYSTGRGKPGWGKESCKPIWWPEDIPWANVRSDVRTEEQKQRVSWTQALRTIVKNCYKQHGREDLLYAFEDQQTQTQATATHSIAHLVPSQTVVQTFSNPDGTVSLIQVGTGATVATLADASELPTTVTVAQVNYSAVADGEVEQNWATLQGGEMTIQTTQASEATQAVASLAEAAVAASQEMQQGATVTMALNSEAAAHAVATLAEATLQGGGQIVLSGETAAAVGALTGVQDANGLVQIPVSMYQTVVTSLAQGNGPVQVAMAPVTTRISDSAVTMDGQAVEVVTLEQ
Sequence of UniProt O95169 (O95169 whole entry, looked up): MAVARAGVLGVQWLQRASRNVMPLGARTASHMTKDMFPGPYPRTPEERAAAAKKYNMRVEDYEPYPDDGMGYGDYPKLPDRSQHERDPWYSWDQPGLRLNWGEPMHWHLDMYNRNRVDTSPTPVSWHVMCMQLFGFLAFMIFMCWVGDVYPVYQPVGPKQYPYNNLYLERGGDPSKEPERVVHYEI
Sequence of UniProt Q96T76 (Q96T76 whole entry, looked up): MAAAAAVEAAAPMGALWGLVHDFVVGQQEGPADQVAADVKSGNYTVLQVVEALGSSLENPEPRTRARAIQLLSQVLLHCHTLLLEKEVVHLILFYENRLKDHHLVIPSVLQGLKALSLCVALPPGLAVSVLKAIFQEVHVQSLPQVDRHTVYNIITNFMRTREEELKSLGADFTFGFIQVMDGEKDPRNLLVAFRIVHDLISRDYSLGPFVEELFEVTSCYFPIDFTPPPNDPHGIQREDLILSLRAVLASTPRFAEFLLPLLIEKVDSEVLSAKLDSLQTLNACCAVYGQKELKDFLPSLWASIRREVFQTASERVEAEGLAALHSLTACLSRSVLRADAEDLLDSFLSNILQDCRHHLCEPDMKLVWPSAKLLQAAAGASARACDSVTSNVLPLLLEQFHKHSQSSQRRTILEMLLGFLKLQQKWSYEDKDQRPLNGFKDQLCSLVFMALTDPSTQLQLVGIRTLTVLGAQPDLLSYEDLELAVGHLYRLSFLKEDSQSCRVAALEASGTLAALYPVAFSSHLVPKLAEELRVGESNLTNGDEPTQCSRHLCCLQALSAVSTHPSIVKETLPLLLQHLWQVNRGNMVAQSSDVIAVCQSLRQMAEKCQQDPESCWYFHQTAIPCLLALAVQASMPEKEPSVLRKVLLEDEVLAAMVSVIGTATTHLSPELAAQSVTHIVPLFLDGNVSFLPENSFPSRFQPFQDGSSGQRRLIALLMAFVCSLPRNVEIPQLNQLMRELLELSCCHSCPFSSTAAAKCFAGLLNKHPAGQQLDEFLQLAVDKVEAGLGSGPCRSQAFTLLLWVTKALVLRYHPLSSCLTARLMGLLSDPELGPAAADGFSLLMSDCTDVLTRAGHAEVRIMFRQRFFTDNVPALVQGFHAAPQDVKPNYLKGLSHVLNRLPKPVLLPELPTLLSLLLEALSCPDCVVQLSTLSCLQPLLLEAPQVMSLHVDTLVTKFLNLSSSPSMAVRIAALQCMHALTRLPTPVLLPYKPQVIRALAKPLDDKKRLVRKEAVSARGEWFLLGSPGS
Sequence of UniProt P49757 (P49757 whole entry, looked up): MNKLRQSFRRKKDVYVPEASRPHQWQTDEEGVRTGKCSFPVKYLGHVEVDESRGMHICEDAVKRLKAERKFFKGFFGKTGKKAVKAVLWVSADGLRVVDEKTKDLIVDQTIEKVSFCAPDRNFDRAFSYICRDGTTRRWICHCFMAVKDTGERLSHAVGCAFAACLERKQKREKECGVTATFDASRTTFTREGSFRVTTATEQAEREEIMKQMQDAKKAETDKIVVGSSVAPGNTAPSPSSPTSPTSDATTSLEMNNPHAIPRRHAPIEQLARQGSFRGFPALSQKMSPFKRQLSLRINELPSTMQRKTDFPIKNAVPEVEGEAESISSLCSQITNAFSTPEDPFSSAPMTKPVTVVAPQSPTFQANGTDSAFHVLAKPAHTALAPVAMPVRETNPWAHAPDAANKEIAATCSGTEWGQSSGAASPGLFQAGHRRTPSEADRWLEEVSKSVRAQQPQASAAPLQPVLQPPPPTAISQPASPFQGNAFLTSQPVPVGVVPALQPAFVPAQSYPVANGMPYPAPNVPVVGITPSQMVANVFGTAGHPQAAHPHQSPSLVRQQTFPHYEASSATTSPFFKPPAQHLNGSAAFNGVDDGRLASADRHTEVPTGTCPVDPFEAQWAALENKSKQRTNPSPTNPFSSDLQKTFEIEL
Sequence of UniProt Q9BZF1 (Q9BZF1 whole entry, looked up): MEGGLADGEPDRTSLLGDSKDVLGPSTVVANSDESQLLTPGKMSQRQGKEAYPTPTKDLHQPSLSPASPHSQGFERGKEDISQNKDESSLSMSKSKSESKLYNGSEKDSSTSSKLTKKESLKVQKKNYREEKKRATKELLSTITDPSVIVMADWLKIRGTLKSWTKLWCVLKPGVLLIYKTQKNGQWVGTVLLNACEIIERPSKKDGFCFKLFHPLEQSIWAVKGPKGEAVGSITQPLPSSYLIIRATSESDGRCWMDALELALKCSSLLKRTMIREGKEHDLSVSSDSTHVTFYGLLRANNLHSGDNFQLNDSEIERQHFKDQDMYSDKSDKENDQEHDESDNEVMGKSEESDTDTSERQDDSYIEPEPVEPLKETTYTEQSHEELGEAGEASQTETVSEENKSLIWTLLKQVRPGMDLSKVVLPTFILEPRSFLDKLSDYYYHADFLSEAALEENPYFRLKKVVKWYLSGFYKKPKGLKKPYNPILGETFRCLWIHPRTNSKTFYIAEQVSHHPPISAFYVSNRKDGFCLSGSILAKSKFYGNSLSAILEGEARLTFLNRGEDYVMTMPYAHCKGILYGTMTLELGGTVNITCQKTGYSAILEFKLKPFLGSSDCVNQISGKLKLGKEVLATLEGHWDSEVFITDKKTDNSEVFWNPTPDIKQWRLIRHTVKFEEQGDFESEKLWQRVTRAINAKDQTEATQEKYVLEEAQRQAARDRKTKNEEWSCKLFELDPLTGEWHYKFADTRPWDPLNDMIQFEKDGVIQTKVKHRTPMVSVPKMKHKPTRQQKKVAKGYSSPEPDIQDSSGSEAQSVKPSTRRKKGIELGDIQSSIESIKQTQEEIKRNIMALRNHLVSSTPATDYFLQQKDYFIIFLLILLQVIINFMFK
Sequence of UniProt Q9BRA0 (Q9BRA0 whole entry, looked up): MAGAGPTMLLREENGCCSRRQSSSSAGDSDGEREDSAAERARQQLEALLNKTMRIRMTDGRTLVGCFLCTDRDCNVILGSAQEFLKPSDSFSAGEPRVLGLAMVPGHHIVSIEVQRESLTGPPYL
Sequence of UniProt Q9BPX3 (Q9BPX3 whole entry, looked up): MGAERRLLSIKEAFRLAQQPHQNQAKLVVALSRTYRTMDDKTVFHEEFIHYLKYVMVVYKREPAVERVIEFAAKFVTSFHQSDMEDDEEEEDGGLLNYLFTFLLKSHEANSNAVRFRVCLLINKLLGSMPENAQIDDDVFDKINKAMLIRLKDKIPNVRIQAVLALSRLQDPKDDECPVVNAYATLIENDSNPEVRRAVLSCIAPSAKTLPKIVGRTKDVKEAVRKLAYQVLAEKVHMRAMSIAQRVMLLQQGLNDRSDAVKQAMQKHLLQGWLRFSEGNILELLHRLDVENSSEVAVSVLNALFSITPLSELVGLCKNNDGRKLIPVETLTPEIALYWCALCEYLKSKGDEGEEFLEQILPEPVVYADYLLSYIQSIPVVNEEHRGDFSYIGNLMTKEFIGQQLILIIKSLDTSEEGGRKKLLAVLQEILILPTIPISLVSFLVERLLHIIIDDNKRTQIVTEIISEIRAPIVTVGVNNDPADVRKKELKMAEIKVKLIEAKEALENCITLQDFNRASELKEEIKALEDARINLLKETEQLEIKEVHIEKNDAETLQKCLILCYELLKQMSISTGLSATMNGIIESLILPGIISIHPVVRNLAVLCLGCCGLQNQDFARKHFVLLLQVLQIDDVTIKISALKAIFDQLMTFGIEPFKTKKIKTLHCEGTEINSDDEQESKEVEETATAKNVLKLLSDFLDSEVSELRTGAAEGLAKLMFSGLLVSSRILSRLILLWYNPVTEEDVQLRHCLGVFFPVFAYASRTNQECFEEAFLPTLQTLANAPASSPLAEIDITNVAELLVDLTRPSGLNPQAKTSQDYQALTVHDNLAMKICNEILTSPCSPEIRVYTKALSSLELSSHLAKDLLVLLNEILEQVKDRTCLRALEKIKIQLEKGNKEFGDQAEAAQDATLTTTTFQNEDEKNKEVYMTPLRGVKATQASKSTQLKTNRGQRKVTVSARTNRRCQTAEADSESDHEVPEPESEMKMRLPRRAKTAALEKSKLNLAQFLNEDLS
Sequence of UniProt P49116 (P49116 whole entry, looked up): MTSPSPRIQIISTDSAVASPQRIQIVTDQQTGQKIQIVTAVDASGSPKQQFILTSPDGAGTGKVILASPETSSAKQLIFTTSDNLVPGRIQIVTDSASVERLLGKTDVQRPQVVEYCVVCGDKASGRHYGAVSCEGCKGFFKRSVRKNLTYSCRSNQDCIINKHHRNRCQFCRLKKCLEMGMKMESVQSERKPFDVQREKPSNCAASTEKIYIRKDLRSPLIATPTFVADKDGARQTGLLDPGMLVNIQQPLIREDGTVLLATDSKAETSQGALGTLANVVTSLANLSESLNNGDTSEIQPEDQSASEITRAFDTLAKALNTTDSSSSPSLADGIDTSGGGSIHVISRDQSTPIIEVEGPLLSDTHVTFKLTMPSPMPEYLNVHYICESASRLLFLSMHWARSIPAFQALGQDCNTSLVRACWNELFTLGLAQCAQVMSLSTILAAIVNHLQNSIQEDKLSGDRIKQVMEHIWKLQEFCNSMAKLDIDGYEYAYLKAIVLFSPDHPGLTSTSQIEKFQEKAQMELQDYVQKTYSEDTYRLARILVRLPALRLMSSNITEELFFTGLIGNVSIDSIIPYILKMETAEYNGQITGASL

log2 fold change, inactive:
MYH10 isoform 3 (UniProt P35580) -0.073
NFX1 (UniProt Q12986) 0.095
MMADHC (UniProt Q9H3L0) 0.158
MRPS24 (UniProt Q96EL2) 0.086
OSBPL8 (UniProt Q9BZF1) 0.084
MMS19 isoform 8 (UniProt Q96T76) 0.033
NOP53 (UniProt Q9NZM5) -0.001
MIS12 (UniProt Q9H081) -0.003
MLX (UniProt Q9UH92) -0.17
NRF1 isoform 4 (UniProt Q16656) -0.041
MUL1 (UniProt Q969V5) -0.005
NA (UniProt B2RBV5) -0.058
NDUFA7 (UniProt O95182) 0.027
NPEPPS (UniProt P55786) -0.007
NCAPG (UniProt Q9BPX3) 0
NIPSNAP3B (UniProt Q9BS92) -0.03
NANS (UniProt Q9NR45) 0.025
OXR1 isoform 2 (UniProt Q8N573) 0.004
NOS1AP (UniProt O75052) -0.337
NA, A0A0B4J2A0 0.021
NDUFB8 (UniProt O95169) 0.067
NA, A0A096LPI6 0.027
NUMB (UniProt P49757) -0.008
NCAPH (UniProt Q15003) 0.012
MRPL50 (UniProt Q8N5N7) -0.005
MON1B (UniProt Q7L1V2) 0.017
NMT2 (UniProt O60551) 0.023
NR2C2 isoform 2 (UniProt P49116) 0.019
NME1 isoform 2 (UniProt P15531) 0.031
NAA38 isoform 2 (UniProt Q9BRA0) 0.13
OPA1 isoform 2 (UniProt O60313) -0.008
NDUFA6 (UniProt P56556) -0.041
NDUFA9 (UniProt Q16795) -0.011
MRPS17 (UniProt Q9Y2R5) 0.118
